From PubChem BioAssay (NCATS) come the findings set out here.

The nature of test [1]: Primary qHTS for inhibitors of SARS-S pseudo-typed particle cell entry (AID 1479145; further: nearly all actives have a fitted effect of over 45% in size; further: potency means the concentration at half of the fitted maximal effect). (In general: Quantitative high-throughput screening tests each substance at several concentrations.)
A short description of test [2]: Primary qHTS for Huh7 cytotoxicity: counterscreen for inhibitors of MERS-S pseudotyped particle cell entry (AID 1479147).
Test [3] is described as follows: Primary qHTS for inhibitors of MERS-S pseudo-typed particle cell entry (AID 1479149). Further: nearly all actives have a fitted effect of over 60% in size. Further: potency means the concentration at half of the fitted maximal effect.
Test [4] can be described thus: Primary qHTS for Vero E6 cytotoxicity: counterscreen for inhibitors of SARS-S pseudo-typed particle cell entry (AID 1479150).
Test [5] in a line: Confirmatory qHTS for VERO E6 Cytotoxicity Assay: Counterscreen for SARS-CoV-2 CPE Assay (AID 1508605). Further: series mostly up to about 20 µM; nearly all actives have a fitted effect of over 60% in size.
The nature of test [6]: Confirmatory qHTS for activators (rescue) of SARS-CoV-2 Cytopathic Effect (CPE) (AID 1508606). Further: potency means the concentration at half of the fitted maximal effect; nearly all actives have a fitted effect of over 70% in size.

Inconclusive results are not listed. The source made the active and inactive calls. The call rests on the fitted dose curve.

On to `CO[C@]1(NC(=O)CSC(F)F)C(=O)N2C(C(=O)O)=C(CSc3nnnn3CCO)CO[C@H]21`, for which the Potency entry in test [1], in test [2], in test [3] and in test [4] was “inactive” throughout.

As to `CCCC(=O)O[C@]1(C(=O)CCl)[C@@H](C)C[C@H]2[C@@H]3CCC4=CC(=O)C=C[C@]4(C)[C@@]3(F)C(=O)C[C@@]21C`, the Potency result in test [1], in test [2] and in test [4] was “inactive” each time.

As for `CC(=O)[C@H]1CC[C@H]2[C@@H]3CC=C4C[C@@H](O)CC[C@]4(C)[C@H]3CC[C@]12C`, the Potency entry in test [1], in test [2] and in test [4] was “inactive” in each case.

As to `O=C(Nc1ccc([N+](=O)[O-])cc1)Nc1ccc([N+](=O)[O-])cc1`, the Potency result in test [1], in test [2], in test [3] and in test [4] was “inactive” each time.

With `CCOC(=O)C1=C(C)NC(C)=C(C(=O)OCC)C1c1ccccc1/C=C/C(=O)OC(C)(C)C`, the Potency result in test [1], in test [2] and in test [4] was “inactive” each time.

For `O=C1OC2(c3ccc(O)cc3Oc3cc(O)ccc32)c2ccccc21`, the Potency entry in test [1], in test [2], in test [3] and in test [4] was “inactive” each time.

For the compound `CCC(CN)=C(c1ccccc1)c1ccccc1`, the Potency result in test [1], in test [2] and in test [4] was “inactive” throughout.

Turning to `CCOC(=O)n1ccn(C)c1=S`, the Potency result in test [1], in test [2], in test [3] and in test [4] was “inactive” throughout.

Regarding `N=C(N)c1ccc2cc(OC(=O)c3ccc(N=C(N)N)cc3)ccc2c1`, the Potency result in test [1], in test [2] and in test [4] was “inactive” in each case.

As for `CN(C)CC/C=C1\c2ccccc2Sc2ccc(Cl)cc21`, the Potency was 10 µM (active) in test [1], 25.1 µM (active) in test [3] and 8.91 µM (active) in test [6]. The Potency entry in test [2], in test [4] and in test [5] was “inactive” each time.

On to `CCOC(=O)[C@H](CCc1ccccc1)N[C@H]1CCc2ccccc2N(CC(=O)O)C1=O`, for which the Potency entry in test [1], in test [2], in test [3], in test [4] and in test [5] was “inactive” throughout.

For the compound `NC(=O)c1ncn([C@@H]2O[C@H](CO)[C@@H](O)[C@H]2O)c1N`, the Potency result in test [1], in test [2] and in test [4] was “inactive” each time.

As to `C[C@]12CCC(=O)C=C1[C@@H]1C[C@@H]1[C@H]1[C@@H]3[C@@H]4C[C@@H]4[C@@]4(CCC(=O)O4)[C@@]3(C)CC[C@@H]12`, the Potency result in test [1], in test [2] and in test [4] was “inactive” in each case.

For `CCOC(=O)C1=C[C@]2(CC)CCCN3CCc4c(n1c1ccccc41)[C@@H]32`, the Potency result in test [1], in test [2] and in test [4] was “inactive” throughout.

Turning to `COc1ccc2[nH]c(S(=O)Cc3ncc(C)c(OC)c3C)nc2n1` (configuration not stated), the Potency in test [1] is 20 µM (active). Besides, the Potency result in test [2] and in test [4] was “inactive” in each case.

For the compound `CC(C)C(=O)Nc1cccc(C2CN3CCSC3=N2)c1` (configuration not stated), the Potency result in test [1], in test [2] and in test [4] was “inactive” throughout.

For `CCOC(=O)Cn1cccc1-c1nc(-c2ccc(OC)cc2)c(-c2ccc(OC)cc2)s1`, the Potency in test [1] was 14.1 µM (active). In addition, the Potency entry in test [2] and in test [4] was “inactive” each time.

`Cn1c(=O)c2c(ncn2C)n(C)c1=O`: the Potency entry in test [1], in test [2] and in test [4] was “inactive” throughout.

In the case of `CC(=O)O[C@H]1C[C@@H]2CC[C@@H]3[C@H](CC[C@@]4(C)[C@H]3C[C@H]([N+]3(C)CCCCC3)[C@@H]4OC(C)=O)[C@@]2(C)C[C@@H]1N1CCCCC1`, the Potency entry in test [1], in test [2], in test [3] and in test [4] was “inactive” each time.

Turning to `CC1(C)O[C@@H]2C[C@H]3[C@@H]4C[C@H](F)C5=CC(=O)CC[C@]5(C)[C@H]4[C@@H](O)C[C@]3(C)[C@]2(C(=O)CO)O1`, the Potency result in test [1], in test [2], in test [3] and in test [4] was “inactive” throughout.

With `Cc1nc(C2CCCCC2)c(-c2ccc(S(N)(=O)=O)c(F)c2)o1`, the Potency entry in test [1], in test [2], in test [3] and in test [4] was “inactive” in each case.

For the compound `CC(C(O)c1ccc(O)cc1)N1CCC(Cc2ccccc2)CC1` (configuration not stated), the Potency result in test [1], in test [2], in test [3] and in test [4] was “inactive” each time.

Consider `CC(C)(C)c1ccc(C(O)CCCN2CCC(C(O)(c3ccccc3)c3ccccc3)CC2)cc1` (configuration not stated), for which the Potency result in test [1], in test [2] and in test [4] was “inactive” throughout.

As to `CCCCC(=O)O[C@]1(C(=O)CO)[C@@H](C)C[C@H]2[C@@H]3CCC4=CC(=O)C=C[C@]4(C)[C@@]3(F)[C@@H](O)C[C@@]21C`, the Potency entry in test [1], in test [2], in test [3] and in test [4] was “inactive” in each case.

Take `C1CCC(C(CC2CCCCN2)C2CCCCC2)CC1` (configuration not stated): the Potency in test [1] was 25.1 µM (active); in test [3], 10 µM (active).

Turning to `CC(=O)Oc1ccc(C2(c3ccc(OC(C)=O)cc3)Oc3ccccc3NC2=O)cc1`, the Potency entry in test [2] and in test [3] was “inactive” in each case.

`CCCCNc1ccc(C(=O)OCCN(C)C)cc1`: the Potency entry in test [2], in test [3] and in test [4] was “inactive” in each case.

For `CN(C)c1ccc(C(=C2C=CC(=[N+](C)C)C=C2)c2ccc(N(C)C)cc2)cc1`, the Potency was 1 µM (active) in test [1] and 1.12 µM (active) in test [3].

Turning to `O=c1[nH]c(=O)n([C@H]2C[C@H](O)[C@@H](CO)O2)cc1C(F)(F)F`, the Potency entry in test [2] and in test [4] was “inactive” each time. In addition, the Potency in test [3] is 10 µM (active).

For the compound `Oc1ccc(O)cc1`, the Potency result in test [1] and in test [4] was “inactive” in each case.

For the compound `OCc1cc(C(O)CNCCCCCCOCCCCc2ccccc2)ccc1O` (configuration not stated), the Potency entry in test [1] and in test [4] was “inactive” each time.

On to `COc1ccc(CCN(C)CCCC(C#N)(c2cc(OC)c(OC)c(OC)c2)C(C)C)cc1OC` (configuration not stated), for which the Potency entry in test [2] and in test [3] was “inactive” in each case.

Consider `COc1ccc(-n2nc(CCC(=O)N(C)O)cc2-c2ccc(Cl)cc2)cc1`, for which the Potency result in test [1] and in test [4] was “inactive” each time.

Turning to `COc1cc(C(=O)OCCCN2CCCN(CCCOC(=O)c3cc(OC)c(OC)c(OC)c3)CC2)cc(OC)c1OC`, the Potency in test [1] was 11.2 µM (active). Also, the Potency result in test [2] and in test [4] was “inactive” each time.

Consider `CCCCOc1cc(C(=O)NCCN(CC)CC)c2ccccc2n1`, for which the Potency in test [1] was 14.1 µM (active). For the same compound, the Potency entry in test [4] and in test [5] was “inactive” each time.

Consider `CCCCCCCCCCCCOCCOCCOCCOCCOCCOCCOCCOCCOCCO`, for which the Potency result in test [2] was “inactive”. Moreover, the Potency in test [3] is 8.91 µM (active).

As for `N=C(N)c1ccc(OCCCOc2ccc(C(=N)N)cc2)cc1`, the Potency result in test [2] is “inactive”.

For `CC(C)N=C(N)/N=C(\N)Nc1ccc(Cl)cc1`, the Potency result in test [2] and in test [3] was “inactive” in each case.

As to `OC[C@H]1O[C@@H](n2cnc3c(=S)nc[nH]c32)[C@H](O)[C@@H]1O`, the Potency entry in test [1] and in test [3] was “inactive” throughout.

Consider `CCN(CCCCOC(=O)c1ccc(OC)c(OC)c1)C(C)Cc1ccc(OC)cc1` (configuration not stated), for which the Potency in test [1] is 11.2 µM (active). Further, the Potency result in test [2] and in test [4] was “inactive” in each case.
